# An excerpt weighted towards active compounds, which were near 5.9% of everything screened.
# ATXN2 expr inh – inhibitors of ATXN2 expression; HEK-293 ATXN2-luciferase reporter, luminescence, 24 h; Potency, µM (top dose mostly 57 µM), without a hit: at the top dose activity change, negative = inhibition, actives largely listed as inhibitors; 360,000 tested, 0.72% active; AID 1745845; also: % is scaled to controls: 0 for no effect and ±100 for the full control effect; nearly all actives have a fitted effect of over 55% in size
#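 qHTS (up to 57 uM final) was run with 24 h compound exposure of reporter cells at 37 °C. Each well was multiplexed: SteadyGlo luminescence measured ATXN2-luciferase expression after a fluorogenic Gly-Phe-AFC viability readout (25 uM final).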
# ATXN viability – viability counter-screen for ATXN expression inhibitors; AID 651635; 400,000 tested, 0.49% active; Potency, µM (series often up to 56.7 µM), usual class: cytotoxic; S2 cells (HEK-293 line with an ATXN2-luciferase reporter) viability, CellTiter-Fluor protease fluorescence, 24 h; also: nearly all actives have a fitted effect of over 40% in size
# KB-3-1 cytotox – kills parental KB-3-1 adenocarcinoma cells; KB-3-1 viability, CellTiter-Glo ATP luminescence, 72 h; Potency, µM (titrated, usually from 46.1 µM), most hits filed as cytotoxic; 400,000 tested, 1.4% active; also: % is scaled to controls: 0 for no effect and ±100 for the full control effect; nearly all actives have a fitted effect of over 60% in size
#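 Using CellTiter-Glo luminescence, growth of non-resistant KB-3-1 adenocarcinoma cells is assessed 72 h after pin-tool compound addition at 37 °C. Normalized responses across the concentration series yield fitted curves.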
# KB-V1 MDR tox – KB-V1 MDR subline cytotoxicity | KB-V1 MDR cells viability, CellTiter-Glo, 72 h | Potency, µM (doses to about 46.1 µM), usual class: cytotoxic | 400,000 tested, 3.4% active | AID 1347076; also: % is scaled to controls: 0 for no effect and ±100 for the full control effect; nearly all actives have a fitted effect of over 60% in size
#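 Cells of the MDR subline KB-V1 are plated, dosed with compound at multiple concentrations, and incubated 72 h at 37 degrees C; CellTiter-Glo is then added and luminescence read after 10 min.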
# HepG2 tox – kills HepG2 cells in TGF-b inhibitor counter-screen. HepG2 CAGA-GFP viability, ATP luminescence, 18 h. Potency, µM (top dose mostly 46.1 µM), without a hit: at the top dose activity change, negative = cytotoxicity, hits mostly cytotoxic. 410,000 tested, 0.76% active
#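 HepG2 CAGA-GFP cells (1000/well, DMEM with 1% FBS) received compound, then TGF-beta at 500 pg/mL final, and were incubated 18 hours at 37 degrees C. Viability was read by CellTiter-Glo luminescence. Media-only wells were set as complete cell-killing and DMSO as no toxicity.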
# TGFb SMAD3 inh – inhibitors of TGF-b signaling | HepG2 CAGA-GFP TGF-b/SMAD3 reporter, GFP fluorescence, 18 h; TGF-beta stimulated, 500 pg/mL final | Potency, µM (series often up to 46.1 µM), inactives show at the top dose activity, negative = inhibition, most hits filed as inhibitors | 410,000 tested, 1.2% active; also: % is scaled to controls: 0 for no effect and ±100 for the full control effect; nearly all actives have a fitted effect of over 65% in size
#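 Per well, imaged GFP fluorescence of HEPG2 CAGA-GFP cells gives the signal; cells get compound, then TGF-beta (500 pg/mL final), 18 h at 37 degrees C; %Activity versus -TGF-beta and +DMSO controls.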
# * = called active by the depositor; i = inactive; u = inconclusive; x = no result given; ! = not active in a repeat. Calls follow the shape of the dose curve; as a rule, active = well fitted curve in the direction sought with a large enough effect; inconclusive = small, poorly fitted or top-dose-only effect, or another doubt; inactive = no such curve, though single readings can be large; an effect the other way counts as inactive or inconclusive. Potency is read from the fitted curve at half-maximal effect.
SMILES,ATXN2 expr inh,ATXN viability,KB-3-1 cytotox,KB-V1 MDR tox,HepG2 tox,TGFb SMAD3 inh
COc1ccc(NC(=O)C2(C)Cc3c(-c4cccc(NC(C)=O)c4)ccnc3O2)cn1 (centres undefined),-16.3%,u,2.06µM*,i,10.0%,-6.3%
O=C1C(Cc2ccccc2)Nc2ncnc(N3CCCCC3)c2N1Cc1ccc(Br)cc1 (centres undefined),-5.6%,i,u,u,3.16µM*!,u
COc1nc(-c2ccccc2)cc(-c2ccc3c(c2)OCO3)c1C#N,0.0%,i,1.84µM*,i,23.0%,-8.0%
CS(=O)(=O)c1nc(-c2ccc(F)cc2)cc(C(F)(F)F)n1,u,u,u,u,11.2µM*,u
O=C1ON=C(c2ccccc2)/C1=C/c1ccc(-c2ccccc2[N+](=O)[O-])o1,7.5%,i,u,u,-36.8%,20µM*
COc1cc(O)c(C(CC(=O)N2CCC(C)CC2)c2ccc(OC)c(OC)c2)c(OC)c1 (centres undefined),x,x,i,i,x,x
COc1ccc(OCCN2CCC(C(=O)NC(c3ccc(OC)cc3)c3ccccn3)CC2)cc1 (centres undefined),2.3%,i,i,i,-24.1%,0.0%
CN(C(=O)Cn1nnc(-c2ccc(S(C)(=O)=O)cc2)n1)c1ccccc1,9.2%,i,i,i,-5.5%,u
CC1(C)OC(=O)C2(Cc3ccc(Cl)cc3N3CCCCC32)C(=O)O1 (centres undefined),x,x,i,i,16.7%,0.8%
CCOC(=O)c1c(C=O)c(C)n(Cc2ccccc2Cl)c1C,-7.6%,i,i,23.1µM*,-10.6%,-11.2%
O=C(Nc1ccc(CN2CCOCC2)cc1)c1cc2ccccn2n1,22.4µM*,i,i,i,-31.0%,-10.7%
CN(C)Cc1cc2ccccc2c2c1COC2,-6.8%,i,i,i,-17.5%,1.5%
CCn1c(-c2ccc(Cl)cc2)n[nH]c1=S,0.3%,i,u,10.3µM*,-7.8%,20.3%
O=C(Nc1ccc2c(c1)OCO2)C1Cc2c(-c3ccc4c(c3)OCO4)ccnc2O1 (centres undefined),u,u,u,8.2µM*,-41.9%,u
COc1ccc(/C=C/c2ccc3ccccc3n2)cc1OC,x,x,u,i,-19.2%,-1.5%
NC(=S)N=Nc1c(O)n(Cc2ccccc2)c2ccccc12,-12.6%,i,i,i,-38.3%,-13.6%
CCOC(=O)Cc1csc(NC(=O)Nc2ccc(Cl)cc2)n1,-17.6%,i,i,u,-25.9%,-11.0%
OCCNc1nc(N2CCCCC2)nc2ccccc12,-4.8%,i,i,i,0.2%,5.3%
CCOC(=O)/C(=C\c1ccc([N+](=O)[O-])o1)NC(=O)c1ccccc1,-21.2%,u,i,u,11.2µM*,u
CC1CCN(S(=O)(=O)c2ccc(NC(=O)c3ccncc3)cc2)CC1,-15.1%,i,16.4µM*,u,-13.4%,u
CCn1c(-c2ccc(C)cc2)n[nH]c1=S,-8.0%,i,u,18.4µM*,-4.6%,8.7%
COC(=O)c1ccc2nc(-c3ccco3)c(Cc3ccc(OC)cc3C)n2c1,-5.1%,u,i,i,-30.7%,12.6µM*
CCc1nc2sc3c(N4CCC(C)CC4)ncnc3c2c2c1CCCC2,1.0%,i,i,i,-90.5%,u
CCc1ccc2ncc(S(=O)(=O)c3ccc(C)c(C)c3)c(N3CCCC3)c2c1,-4.1%,i,18.4µM*,u,18.5%,u
COc1cc2ccccc2cc1C(=O)N/N=C/c1ccc2c(c1)OCO2,-14.8%,u,u,u,0.9%,u
C(=C\c1ccc2ccccc2n1)/c1ccccc1,x,i,u,i,10µM*!,u
Cc1cc(NCc2ccccn2)n2nc(C)c(-c3ccc(Cl)cc3)c2n1,u,i,i,u,14.1µM*,u
